# PubChem BioAssay (Tox21)
# Where “and” joins values, the source holds several entries; their conditions need not be identical. Equal entries are not always repeated. Inconclusive results are not listed. Entries that show only a call come without a potency. Some structures have more than one record in an assay (separate samples or runs), and their calls can disagree. Calls of active or inactive are those of the source. Unless noted, calls follow the shape of the dose curve; as a rule, active = well fitted curve in the direction sought with a large enough effect in the repeat runs; inconclusive = weak or mixed curves; inactive = no such curve, though single readings can be large; an effect the other way counts as inactive or inconclusive.
# Legend:
# [1] = qHTS assay to identify small molecule antagonists of the vitamin D receptor (VDR) signaling pathway - cell viability counter screen (AID 743225); also: nearly all actives have a fitted effect of over 50% in size
# Method in brief: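 Luminescent cell viability (CellTiter-Glo) in VDR-bla HEK 293T cells after 16 h compound exposure at 37C in the presence of 3 nM final 1-alpha,25-dihydroxy vitamin D3.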
# [2] = qHTS assay to identify small molecule agonists of the NFkB signaling pathway - cell viability counter screen (AID 1159515; calls by dose curve; also: nearly all actives have a fitted effect of over 55% in size; also: potency is read from the fitted curve at half-maximal effect)
# Method in brief: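 Parallel cytotoxicity counter screen in ME-180 cells carrying an NFkB-response-element beta-lactamase reporter, 2,000 cells/well. Compound exposure lasted 5 hr at 37 C, 5% CO2. Cell viability was quantified by CellTiter-Glo luminescence.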
# [3] = qHTS assay to identify small molecule agonists of the endoplasmic reticulum stress response signaling pathway - cell viability counter screen (AID 1159517; calls by dose curve; also: nearly all actives have a fitted effect of over 50% in size; also: potency is read from the fitted curve at half-maximal effect)
# Method in brief: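 Cytotoxicity of test compounds toward ESRE-bla HeLa cells was assessed after 5 hr exposure. The luminescent CellTiter-Glo signal was measured 30 min after reagent addition.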
# [4] = qHTS assay to identify small molecule antagonists of the retinoid-related orphan receptor gamma (ROR-gamma) signaling pathway - cell viability counter screen (AID 1159520); also: nearly all actives have a fitted effect of over 50% in size; also: potency is read from the fitted curve at half-maximal effect
# Method in brief: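 Tet-on ROR gamma CHO cells (1,000/well) were plated 4 hr, given compounds in DMSO for 2 hr at 37 C, then induced with 1 uM final doxycycline for 16 hr. Viability was read as ATP by CellTiter-Glo luminescence after 30 min.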
# [5] = target: Nuclear receptor ROR-gamma (Homo sapiens) (UniProt P51449); test: qHTS assay to identify small molecule antagonists of the retinoid-related orphan receptor gamma (ROR-gamma) signaling pathway (AID 1159521; also: nearly all actives have a fitted effect of over 50% in size; also: potency is read from the fitted curve at half-maximal effect)
# Method in brief: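 CHO cells expressing RORγ under a TET-on promoter, luciferase under RORE control. Dox 1 uM final, 16 h; compounds added 2 h prior. Luminescence decrease measured.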
# [6] = qHTS assay to identify small molecule agonists of the AP-1 signaling pathway - cell viability counter screen (AID 1159525; calls by dose curve; also: nearly all actives have a fitted effect of over 55% in size; also: potency is read from the fitted curve at half-maximal effect)
# Method in brief: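 Each titration point was normalised to DMSO and tetra n-octyl ammonium bromide controls. The read was Cell Titer Glo luminescence after 30 min at RT, following 5 h compound exposure of ME-180 AP-1-bla cells at 37 °C.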
# [7] = qHTS assay to identify small molecule agonists of the AP-1 signaling pathway (AID 1159526; calls by dose curve)
# [8] = target: Retinoic acid receptor RXR-alpha (Homo sapiens) (UniProt P19793); test: qHTS assay to identify small molecule agonists of the RXR signaling pathway (AID 1159527; calls by dose curve; also: nearly all actives have a fitted effect of over 35% in size; also: potency is read from the fitted curve at half-maximal effect)
# Retinoic acid receptor RXR-alpha (Homo sapiens), sequence (P19793 whole entry, looked up): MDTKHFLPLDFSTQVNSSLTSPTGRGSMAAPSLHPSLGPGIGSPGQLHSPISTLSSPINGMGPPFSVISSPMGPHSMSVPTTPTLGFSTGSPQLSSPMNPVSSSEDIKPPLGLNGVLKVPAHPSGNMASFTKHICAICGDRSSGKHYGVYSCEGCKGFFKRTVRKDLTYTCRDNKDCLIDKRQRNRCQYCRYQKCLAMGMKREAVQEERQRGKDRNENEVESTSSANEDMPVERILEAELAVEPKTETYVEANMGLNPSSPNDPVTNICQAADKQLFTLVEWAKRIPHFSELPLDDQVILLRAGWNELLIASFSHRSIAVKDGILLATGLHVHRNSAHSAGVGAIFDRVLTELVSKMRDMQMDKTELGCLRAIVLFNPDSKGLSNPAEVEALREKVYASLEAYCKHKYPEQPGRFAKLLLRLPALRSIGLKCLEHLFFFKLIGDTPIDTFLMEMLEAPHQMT
# Method in brief: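 Beta-lactamase reporter assay, agonist format. Engineered HEK 293T line, charcoal-stripped FBS at 2%, overnight (16 hr) exposure, fluorescence at 460 and 530 nm after 405 nm excitation.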
# [9] = qHTS assay to identify small molecule agonists of the RXR signaling pathway - cell viability counter screen (AID 1159529); also: nearly all actives have a fitted effect of over 50% in size; also: potency is read from the fitted curve at half-maximal effect
# Method in brief: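 Same-well viability check after the LiveBLAzer FRET read: CellTiter-Glo added, luminescence measured after 30 min at room temperature. Reporter HEK 293T cells had been treated with compounds for 16 hr following a 5 hr preincubation.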
# [10] = qHTS assay to identify small molecule antagonists of the retinoid acid receptor (RAR) signaling pathway - cell viability counter screen (AID 1159551); also: nearly all actives have a fitted effect of over 35% in size; also: potency is read from the fitted curve at half-maximal effect
# Method in brief: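 ATP-based viability, C3RL4 cells, 6 h at 37 C with 1 uM final retinol co-added after compound; luminescence read 30 min post CellTiter-Glo, RT.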
# [11] = qHTS assay to identify small molecule antagonists of the retinoic acid receptor (RAR) signaling pathway (AID 1159552; also: nearly all actives have a fitted effect of over 50% in size; also: potency is read from the fitted curve at half-maximal effect)
# Method in brief: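 Readout: luciferase luminescence, 30 min post-reagent at RT. Setup: C3RL4 RARE reporter cells, compounds plus retinol 1 uM final, 6 hr incubation at 37 C and 5% CO2.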
# [12] = qHTS assay to identify small molecule agonists of the retinoic acid receptor (RAR) signaling pathway (AID 1159553); also: potency is read from the fitted curve at half-maximal effect
# Method in brief: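 Quantitative high-throughput format: the Tox21 10K library was tested on C3RL4 RARE-luciferase cells for 6 hr at 37 C and 5% CO2, with luminescence measured after a 30 min room-temperature reagent step.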
# [13] = qHTS assay to identify small molecule agonists of the endoplasmic reticulum stress response signaling pathway (AID 1159516; active = well fitted activation curve with a large enough effect in the signal ratio in the repeat runs, not every such curve was filed as active; the % refers to the signal ratio; also: potency is read from the fitted curve at half-maximal effect)
# Method in brief: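 Using a HeLa line with an ESRE-driven beta-lactamase gene, agonist activity was measured by FRET substrate fluorescence (460 and 530 nm emission) after cells were treated with compounds for 5 hr at 37 C and 5% CO2.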
# [14] = qHTS assay to identify small molecule agonists of the vitamin D receptor (VDR) signaling pathway - cell viability counter screen (AID 743224); also: nearly all actives have a fitted effect of over 50% in size; also: potency is read from the fitted curve at half-maximal effect
# Method in brief: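 Compounds were pin-transferred onto VDR-bla cells plated 4 h earlier; following 16 h incubation at 37C, cell viability was quantified by CellTiter-Glo luminescence after 30 min at room temperature.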
# [15] = qHTS assay to identify small molecule antagonists of the estrogen related receptor (ERR) signaling pathway - cell viability counter screen (AID 1224818);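 also: series mostly up to about 46 µM; viability measured after 17.5 h of compound exposure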
# Method in brief: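 Quantitative high-throughput viability counter screen in ERR cells. Compounds (DMSO) incubated 17.5 h at 37 C; read-out was CellTiter-Fluor fluorescence.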
# [16] = qHTS assay to identify small molecule antagonists of the estrogen related receptor (ERR) signaling pathway (AID 1224819)
# Method in brief: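 ERR reporter cell line (NTP) plated at 2,000 cells/well, settled 6 h at 37C/5% CO2, then exposed to LOPAC compounds for 18 h at 37C. One-Glo luciferase luminescence read after 30 min at room temperature.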
# [17] = qHTS assay to identify small molecule agonists of the estrogen related receptor (ERR) signaling pathway (AID 1224820)
# Method in brief: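 Following a 6 h settling period, 2,000 ERR cells per well receive DMSO-dissolved compounds by pin tool and incubate 18 h at 37 C; agonist activity is scored from One-Glo luminescence read 30 min post-addition.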
# [18] = system: estrogen-related receptor alpha (ERRalpha) with PGC-1alpha coactivator, human; test: qHTS assay to identify small molecule antagonists of the estrogen related receptor signaling pathway with the pleiotropic PPARgamma coactivator (PGC) (AID 1224821; calls by dose curve)
# Method in brief: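 Screening used NTP's PGC/ERR cells, dosed via pin tool with compound in DMSO alongside positive and negative controls. After 18 h at 37 C, One-Glo reagent sat 30 min at room temperature before luminescence detection.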
# [19] = qHTS assay to identify small molecule antagonists of the estrogen related receptor signaling pathway with the pleiotropic PPARgamma coactivator (PGC) cell viability counter screen (AID 1224822; also: series mostly up to about 46 µM)
# Method in brief: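 Cytotoxicity in the PGC/ERR cell line is assessed with CellTiter-Fluor, read as fluorescence intensity 30 min after reagent addition, following 17.5 h compound treatment at 37 C.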
SMILES,Potency [1],Potency [2],Potency [3],Potency [4],Potency [5],Potency [6],Potency [7],Potency [8],Potency [9],Potency [10],Potency [11],Potency [12],Potency [13],Potency [14],outcome [15],Potency [16],outcome [17],outcome [18],Potency [19]
CC1(C)O[C@@H]2C[C@H]3[C@@H]4CCC5=CC(=O)C=C[C@]5(C)[C@@]4(F)[C@@H](O)C[C@]3(C)[C@]2(C(=O)CO)O1,inactive,inactive,inactive,inactive,inactive,inactive,inactive,inactive,inactive,inactive,inactive,inactive,,,,,,,
Cc1cc(=O)oc2cc(O)ccc12,inactive,inactive,inactive,inactive,,inactive,inactive,43.6 µM (active),inactive,inactive,,,49 µM (active) and 19 µM (active),,,,,,
O=C(O)CC(O)C(=O)O (stereo not drawn),inactive,inactive,inactive,inactive,inactive,inactive,inactive,inactive,inactive,inactive,inactive,inactive,,,,,,,
C=CCc1ccc(O)c(OC)c1,,inactive,inactive,inactive,inactive,inactive,inactive,inactive,inactive,inactive,inactive,inactive,,inactive,,,,,
CN(C)CCOC(C)(c1ccccc1)c1ccccn1 (stereo not drawn),,inactive,inactive,inactive,inactive,inactive,inactive,inactive,inactive,inactive,inactive,inactive,,,inactive,inactive,inactive,inactive,inactive
Cc1ncc([N+](=O)[O-])n1C,,inactive,inactive,inactive,,inactive,inactive,inactive,inactive,inactive,,,inactive,,,,,,
C=C(C)C(=O)OCC(C)O (stereo not drawn),inactive,inactive,inactive,inactive,inactive,inactive,inactive,inactive,inactive,inactive,inactive,inactive,,inactive,,,,,
CCCCCCCC(=O)OCC(COC(=O)CCCCCCC)OC(=O)CCCCCCC,,inactive,inactive,inactive,inactive,inactive,inactive,inactive,inactive,inactive,inactive,inactive,,inactive,,,,,
CCCc1cc(=O)[nH]c(=S)[nH]1,inactive,inactive,inactive,inactive,inactive,inactive,inactive,inactive,inactive,inactive,inactive,inactive,,,,,,,
CC(C)c1c(C(=O)Nc2ccccc2)c(-c2ccccc2)c(-c2ccc(F)cc2)n1CC[C@@H](O)C[C@@H](O)CC(=O)O,inactive,inactive,inactive,,1.86 µM (active) and 11.4 µM (active) and 2.66 µM (active),inactive,inactive,inactive,inactive,inactive,,inactive,inactive,,inactive,,,,inactive
CCCCCCc1ccc(O)cc1O,,inactive,inactive,61.3 µM (active) and inactive,inactive,43.8 µM (active) and inactive,,inactive,49.1 µM (active) and 54.9 µM (active),inactive,inactive,inactive,inactive,38.9 µM (active) and inactive,,,,,
Nc1ccc(S(N)(=O)=O)cc1,,inactive,inactive,inactive,,inactive,inactive,5.52 µM (active) and inactive,inactive,inactive,,,inactive,,,,,,
O=C1O[C@H]([C@@H](O)CO)C(O)=C1O,,inactive,inactive,inactive,inactive,inactive,inactive,inactive and 12.3 µM (active),inactive,inactive,,,,,,,,,
Cc1cc(C)nc(NS(=O)(=O)c2ccc(N)cc2)n1,,inactive,inactive,inactive,,inactive,inactive,14 µM (active) and inactive,inactive,inactive,inactive,inactive,inactive,,,,,,
O=c1[nH]cnc2c1ncn2[C@H]1CC[C@@H](CO)O1,,inactive,inactive,inactive,inactive,inactive,inactive,inactive,inactive,inactive,inactive,inactive,,,,,,,
Nc1c2c(nc3ccccc13)CCCC2,,inactive,inactive,inactive,inactive,inactive,inactive,inactive,inactive,inactive,inactive,inactive,,inactive,inactive,inactive,inactive,inactive,inactive
CNNCc1ccc(C(=O)NC(C)C)cc1,,inactive,inactive,inactive,,inactive,inactive,inactive,inactive,inactive,,,inactive,,,,,,
Cn1c(=O)c2c(ncn2C)n(C)c1=O,inactive,inactive,inactive,inactive,inactive,inactive,inactive,inactive,inactive,inactive,inactive,inactive,,inactive,inactive,inactive,inactive,inactive,inactive
Oc1ccccc1,inactive,inactive,inactive,inactive,inactive,inactive,inactive,inactive and 11 µM (active),inactive,inactive,inactive,inactive,,inactive,,,,,
Cc1ccc(S(=O)(=O)O)cc1,,inactive,inactive,inactive,,inactive,inactive,inactive,inactive,inactive,,,inactive,inactive,,,,,
CCOC(N)=O,,inactive,inactive,inactive,inactive,inactive,inactive,inactive,inactive,inactive,,,inactive,inactive,,,,,
O=C1c2c(O)cccc2Cc2cccc(O)c21,inactive,inactive,inactive,inactive,inactive,inactive,inactive,inactive,inactive,inactive,,,,inactive,,,,,
CN(C)C(=S)SC(=S)N(C)C,,5.02 µM (active) and 977 nM (active) and 6.74 µM (active),inactive,2.37 µM (active),703 nM (active) and 770 nM (active) and 1.06 µM (active),11.2 µM (active) and 5.49 µM (active) and 16.9 µM (active),,,5.02 µM (active) and 3.89 µM (active) and 1.9 µM (active),48.6 µM (active),1.77 µM (active) and 1.93 µM (active) and 2.37 µM (active),0.668 µM (active),,,,,,,
CCCCCCCCCCCC[N+](C)(C)Cc1ccccc1,,53.9 µM (active) and 47.4 µM (active) and 23.9 µM (active),17 µM (active) and 21.2 µM (active) and 26.8 µM (active),67.3 µM (active) and 66.4 µM (active) and inactive,47.6 µM (active) and 21.1 µM (active),23.9 µM (active),,,6.78 µM (active) and 8.43 µM (active) and 1.69 µM (active),60 µM (active) and 74.5 µM (active),,,,,,,,,
